Many of the other results were omitted from the sample, so hits are more common in it than they were.
TTR transcr act = activators of transthyretin transcription | SH-SY5Y TTR promoter Gaussia luciferase, luminescence; 100% = recombinant luciferase protein wells | activation, % at 16.7 µM | hit rate 1.3% among 92,000 | AID 1117267;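 active = activation above the mean of all tested compounds plus 3 SD, cut at about 9.5% in these data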;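 note: cells exposed to compounds for one day before reading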
HuH7 TTR inh = counter-screen for TTR activators: TTR transcription inhibitors in HuH7 cells; inhibition, % at 16.7 µM; AID 1117279; hit rate 4% among 1,100; HuH7 TTR promoter-Gaussia luciferase reporter, luminescence; shares compounds with TTR transcr act;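 active = average inhibition above the solvent-only control wells' mean plus 3 SD, cut at about 15% in these data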;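 note: inhibitors lower well luminescence so higher value means more inhibition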
TTR up confirm = confirmation of human transthyretin transcription activators; shares compounds with TTR transcr act; SHSY5Y TTR promoter Gaussia luciferase, luminescence; 100% = purified Lucia enzyme wells, no cells; activation, % at 16.7 µM; 1,100 tested, under 10 active; AID 1117280;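 active = mean activation above a set limit taken from the earlier primary screen, cut at about 11% in these data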
A number is an active result; i = inactive.

SMILES	TTR transcr act	others
Fc1ccc(Nc2nc(N3CCOCC3)nc(N3CCOCC3)n2)cc1	i
Cc1ccc(CN2CCCCC(NC(=O)c3ccc(COc4ccccc4)cc3)C2=O)cc1 (stereo unspecified)	i
FC(F)(F)Oc1ccc(Cn2ccc3ccc(-c4ccc5ccn(Cc6ccc(OC(F)(F)F)cc6)c5c4)cc32)cc1	i
CCCCCCCCN1C(=O)[C@@H](CC(=O)NCc2cccc(C(F)(F)F)c2)C[C@@]2(C(=O)OC)C1=C[C@H](C(C)C)O[C@@H]2C1CC1	i
COc1ccc(C(=O)CSc2ncnc3nc[nH]c23)cc1	i
COCCCNC(=O)C[C@H]1C[C@@]2(C(=O)OC)C(=C[C@H](COCc3ccccc3)O[C@@H]2C)N(Cc2ccco2)C1=O	i
COc1cc(-n2c(-c3ccccc3)n[nH]c2=S)c(OC)cc1Cl	i
C=CCN1C(=O)[C@@H](CC(=O)NCc2ccc(C)o2)[C@]2(C(=O)OC)CCCCC=C12	i
COc1cc(OC)c2c(C)cc(=O)oc2c1C(CCN1CCN(c2ccccc2)CC1)c1ccc2c(c1)OCO2 (stereo unspecified)	i
CC1(c2ccc(OC(F)F)cc2)NC(=O)N(CC(=O)Nc2ccc3c(c2)OCO3)C1=O (stereo unspecified)	i
CCOc1ccc(CCNC(=O)c2cc3ccsc3n2C)cc1OCC	i
CCOC(=O)[C@]12CCCC=C1N(Cc1ccc(OC)cc1)C(=O)[C@@H]2CC(=O)NCCCCc1ccccc1	i
CCOC(=O)[C@]12CCCC=C1N(CCCOC)C(=O)[C@@H]2CC(=O)NCc1cccs1	i
C=CCOC(=O)C1C(=O)CC(C)(O)C(C(=O)OCC=C)C1c1ccc(N(C)C)cc1 (stereo unspecified)	24.9	HuH7 TTR inh=i;TTR up confirm=i
Cc1ccc2nc(SCC(=O)Nc3ccc(C)c(Cl)c3)nc(=O)n2c1	i
O=c1c2ccccc2sc2nc(C3CCCCC3)n(Cc3ccco3)c(=O)c12	17	HuH7 TTR inh=i;TTR up confirm=i
O=S(=O)(NCc1cc(-c2ccccc2)no1)c1ccc(Cl)cc1	i
C[C@H]1CCC/C=C/C(=O)c2c(cc(O)c(Cl)c2O)CC(=O)O1	i
CC(C)(C)[C@H]1C=C(C(=O)NCc2ccccc2)O[C@@H](OCCCCO)C1	18.5	HuH7 TTR inh=i;TTR up confirm=i
Nc1[nH]c(C(=O)c2ccc(Br)cc2)c(-c2ccc(Br)cc2)c1C(=O)N1CCCCC1	i
COc1ccc(NC(=O)C(OC(=O)CNC(=O)c2ccccc2)c2ccccc2)cc1F (stereo unspecified)	i
Cc1nn(CC(=O)N(CC(C)C)C2CCS(=O)(=O)C2)c(C)c1[N+](=O)[O-] (stereo unspecified)	13.3	HuH7 TTR inh=i;TTR up confirm=i
CC(C)OP(=O)(O)C(C)NC(=O)OCc1ccccc1 (stereo unspecified)	i
O=C(Nc1cccc(C(F)(F)F)c1)O[C@@H]1CC[C@@]23CCCN2C(=O)CCC[C@H]3C1	i
O=C(Nc1nc2ncccn2c1-c1ccc(F)cc1)c1ccc(F)cc1	i
SMILES	TTR transcr act	others
Cc1ccc([N+](=O)[O-])cc1N=C(c1ccc([N+](=O)[O-])cc1)N1CCOCC1	i
O=C(Cn1nc(-c2ccccc2)c2ccccc21)Oc1ccccc1	i
COC(=O)[C@@H]1[C@H](O[Si](C)(C)C(C)(C)C)[C@H]2O[C@H]2C[C@H]1S(=O)(=O)c1ccccc1	i
Cc1oc(-c2ccccc2)nc1CSc1nc2c(c(=O)[nH]1)CCC2	14.0	HuH7 TTR inh=i;TTR up confirm=i
CC(=O)C1=CCN(C)CC1	i
C#CCNC(=O)C[C@H]1C[C@@]2(C(=O)OC)C(=C[C@H](C(C)C)O[C@@H]2C2CC2)N(Cc2ccc(Cl)cc2Cl)C1=O	i
CCCCN(CCCC)CCCNC(=O)Cn1cc(C)c(=O)[nH]c1=O	i
C[C@H]1[C@@H](NC(=O)C(c2ccccc2)c2ccccc2)CC[C@@]23CCCN2C(=O)CCC[C@@H]13	i
COc1cccc(NC(=O)Nc2nc3ncccn3c2-c2ccc(C(F)(F)F)cc2)c1	i
O=C(OCC#CCSc1nnc(-c2cccc(F)c2)o1)c1ccc(F)cc1	i
CC12CN(C(=O)c3ccc([N+](=O)[O-])cc3)CC(C)(CN(C(=O)c3ccc([N+](=O)[O-])cc3)C1)C2=O	i
COC(=O)[C@]12C[C@H](CC(=O)NCc3ccccc3)C(=O)N(Cc3cccc4ccccc34)C1=C[C@H](C(C)(C)C)O[C@@H]2C	i
Cc1ccc2nc(SCC(=O)c3ccc(Cl)cc3)nc(=O)n2c1	i
O=C(Nc1ccc(F)cc1)OCc1cn(Cc2ccccc2Cl)nn1	i
O=S1(=O)CCSC[C@@H](CN2CCOCC2)N1	i
CC(C)c1ccccc1NC(=O)[C@@H]1CCCN1S(=O)(=O)c1cccc2cccnc12	i
COC[C@@H]1CCCN1c1cccc2c1S(=O)(=O)N1CC[C@@H](C1)O2	i
O=c1[nH]n(-c2ccc(Cl)cc2)c2ncccc12	14	HuH7 TTR inh=i;TTR up confirm=i
CCc1ccccc1NC(=O)C1CCCN1S(=O)(=O)c1ccc2c(c1)n(C)c(=O)c(=O)n2C (stereo unspecified)	18	HuH7 TTR inh=i;TTR up confirm=i
CCOc1ccc(NC(=O)C2Cc3ccccc3CN2S(=O)(=O)CC)cc1 (stereo unspecified)	20	HuH7 TTR inh=i;TTR up confirm=i
CCOC(=O)C1C(=O)CC(C)(O)C(C(=O)OCC)C1c1ccc(OC)cc1 (stereo unspecified)	i
COc1cccc(-c2csc(NC(=O)C3CC3)n2)c1	10.9	HuH7 TTR inh=32.9;TTR up confirm=i
CC(NC(=O)C1CCC1)c1ccc(Br)cc1 (stereo unspecified)	22	HuH7 TTR inh=i;TTR up confirm=i
NC(=O)c1c(N)[nH]c(C(=O)c2ccccc2)c1-c1cccc2ccccc12	i
Cc1cc(C)cc([C@H]2C[C@]34CN(Cc5ccccc5)S(=O)(=O)[C@H]3C[C@H]2O4)c1	i
SMILES	TTR transcr act	others
O=C(CCN1CCCCC1)NCNC(=O)CCN1CCCCC1	i
CCN(CC)CCOCCOc1ccccc1F	i
CCOc1ccc(N2C(=O)CSC2=S)cc1	i
Cc1ccc(NC(=S)Nc2cccc(-c3n[nH]c(=S)o3)c2)cc1	74.0	HuH7 TTR inh=i;TTR up confirm=i
COC(=O)[C@]12C[C@H](CC(=O)N3CCN(C(=O)C4CC4)CC3)C(=O)N(Cc3cccc4ccccc34)C1=C[C@H](C(C)C)O[C@@H]2C1CC1	i
COc1ccccc1C(=O)NC(=O)CSc1cccc[n+]1[O-]	i

Source: PubChem
